# Laboratory results taken from PubChem BioAssay (EPA / NIEHS).
# Values joined by “and” are separate entries in the source; they are usually repeats but may differ in a detail not shown here. Identical values can stand only once. Some compounds were tested as several samples or in several runs, with calls that do not always agree. Active and inactive are the calls of the source. Rule for the calls: active = hit-call score of the fitted dose curve at least 0.9, where 1 is the maximum; inactive = score below 0.9.
# What was measured:
# [1] = target: Bile acid receptor (Homo sapiens) (UniProt Q96RI1); test: ATG_IR1_CIS: Attagene CIS-FACTORIAL HepG2 Assay for human Nuclear Receptor Subfamily 1 Group H Member 4 (NR1H4), IR1 submotif (AID 2282946); conditions: IR1 reporter transcription, actives raise or lower the signal
# Procedure, shortened: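 Readout: reporter transcript levels by RT-PCR with fluorescent capillary electrophoresis, from HepG2 cells transiently transfected with multiplexed cis-regulated reporters and dosed 24 h. Gain- or loss-of-signal fitted versus DMSO negative control.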
# [2] = ATG_GRE_CIS: Attagene CIS-FACTORIAL HepG2 Assay for human Glucocorticoid Response Elements (GRE) (AID 2282947); conditions: HepG2 GRE cis-reporter, Attagene multiplex mRNA; actives raise or lower the signal
# Procedure, shortened: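 HepG2, transient cis-reporter transfection, 24 h. Reporter mRNA: RT-PCR then CE, fluorescence. Fit both directions vs DMSO.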
# [3] = ATG_ISRE_CIS: Attagene CIS-FACTORIAL HepG2 Assay for human Interferon Regulatory Factor 1 (IRF1) binding to an Interferon-Stimulated Response Element (ISRE) (AID 2282948); conditions: HepG2 ISRE cis-reporter (Attagene), mRNA transcription readout; actives raise or lower the signal
# Procedure, shortened: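 Read-out: fluorescent RT-PCR products resolved by capillary electrophoresis, reporting endogenous transcription factor activity via ISRE-driven reporter mRNA in transfected HepG2 cells dosed for 24 h; gain or loss fitted relative to DMSO.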
# [4] = ATG_M_32_CIS: Attagene CIS-FACTORIAL HepG2 Assay for M32 Transcription Factor (Internal Marker) (AID 2282949); conditions: HepG2 Attagene cis-factorial M32 reporter, mRNA; actives raise or lower the signal;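 note: background control marker of the multiplexed CIS panel rather than a real target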
# Procedure, shortened: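 Using DMSO as baseline, bidirectional curve fits were applied to reporter mRNA signals. These came from transiently transfected HepG2 cells exposed for 24 h, with RNA analysed by RT-PCR, FAM primer extension, HpaI digestion and CE.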
# [5] = ATG_M_06_CIS: Attagene CIS-FACTORIAL HepG2 Assay for M06 Transcription Factor (Internal Marker) (AID 2282950); conditions: HepG2 Attagene CIS-FACTORIAL M06 internal marker reporter; actives raise or lower the signal
# Procedure, shortened: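 HepG2 liver cells, 24 h exposure. Reporter transcripts from transfected cis-element constructs quantified by RT-PCR/capillary electrophoresis fluorescence. Bidirectional curve fit against DMSO.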
# [6] = target: Hypoxia-inducible factor 1-alpha (Homo sapiens) (UniProt Q16665); test: ATG_HIF1a_CIS: Attagene CIS-FACTORIAL HepG2 Assay for human Hypoxia Inducible Factor 1 (HIF1A) (AID 2282951); conditions: HepG2 Attagene cis-factorial HIF1a reporter transcription; actives raise or lower the signal
# Procedure, shortened: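 In this multiplexed cell assay, HepG2 cells bearing transfected cis reporters are dosed for 24 h and reporter mRNA is read by RT-PCR plus capillary electrophoresis; signal increases and decreases are both scored against DMSO.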
# [7] = target: Hepatocyte nuclear factor 6 (Homo sapiens) (UniProt Q9UBC0); test: ATG_HNF6_CIS: Attagene CIS-FACTORIAL HepG2 Assay for human Hepatocyte Nuclear Factor 6 (HNF6) (AID 2282952); conditions: HepG2 Attagene cis-factorial HNF6 reporter transcription; actives raise or lower the signal
# Procedure, shortened: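 First, HepG2 cells were transfected with the multiplexed cis reporter library and dosed with chemical for 24 h. Next, RNA was reverse-transcribed, PCR-amplified and fluorescently labelled. Finally, HpaI-digested fragments were read by capillary electrophoresis.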
# [8] = target: Heat shock factor protein 1 (Homo sapiens) (UniProt Q00613); test: ATG_HSE_CIS: Attagene CIS-FACTORIAL HepG2 Assay for human Heat Shock Transcription Factor 1 (HSE) (AID 2282953); conditions: HepG2 HSE cis-reporter, Attagene RNA transcription; actives raise or lower the signal
# Procedure, shortened: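 Endogenous transcription factor activity captured via cis-promoter reporter units transfected into HepG2; treatment lasted 24 h. Fluorescence intensity of reporter fragments analysed with bidirectional curve fitting, DMSO baseline.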
# [9] = ATG_MRE_CIS: Attagene CIS-FACTORIAL HepG2 Assay for human Metal Responsive Element (MRE) (AID 2282954); conditions: HepG2 MRE cis-reporter transcription, Attagene multiplex; actives raise or lower the signal
# Procedure, shortened: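 Readout: capillary electrophoresis of 6-FAM-labelled, HpaI-digested RT-PCR reporter products. System: HepG2 cells carrying transient multiplexed cis reporters, dosed 24 h. Analysis: bidirectional fit, DMSO baseline.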
# [10] = ATG_PBREM_CIS: Attagene CIS-FACTORIAL HepG2 Assay for human Phenobarbital-responsive Enhancer Module (PBREM) (AID 2282955); conditions: HepG2 PBREM cis-reporter, Attagene multiplexed transcription; actives raise or lower the signal
# Procedure, shortened: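 After a 24 h incubation with test chemical, transfected HepG2 cells yield total RNA; reporter-specific RT-PCR products are fluorescently labelled, HpaI-digested and resolved by capillary electrophoresis against ROX size standards.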
# [11] = target: Paired box protein Pax-6 (Homo sapiens) (UniProt P26367); test: ATG_Pax6_CIS: Attagene CIS-FACTORIAL HepG2 Assay for human Paired Box 6 (PAX6) (AID 2282956); conditions: HepG2 CIS-FACTORIAL PAX6 reporter transcription, RNA readout; actives raise or lower the signal
# Procedure, shortened: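 Readout: reporter transcript fluorescence after RT-PCR and capillary electrophoresis. Cells: HepG2, transiently transfected with cis-regulated MRTUs. Exposure 24 h. Gain or loss of signal fitted bidirectionally relative to DMSO.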
# [12] = ATG_PXRE_CIS: Attagene CIS-FACTORIAL HepG2 Assay for human Pregnane X Receptor Element (PXRE) (AID 2282957); conditions: HepG2 Attagene CIS-FACTORIAL PXRE reporter, mRNA; actives raise or lower the signal
# Procedure, shortened: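 After a 24 h chemical incubation, total RNA from transfected HepG2 cells was reverse-transcribed and reporter cDNA amplified, FAM-labeled, HpaI-digested and sized by capillary electrophoresis. DMSO served as baseline for bidirectional curve fitting.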
# [13] = ATG_PPRE_CIS: Attagene CIS-FACTORIAL HepG2 Assay for human Peroxisome Proliferator-activated Response Element (PPRE) (AID 2282958); conditions: HepG2 PPRE cis-element reporter, Attagene transcription factor profiling; actives raise or lower the signal
# Procedure, shortened: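 Multiplexed reporter transcription units under cis-regulatory promoters were transfected into HepG2 cells to capture endogenous factor activity. A 24 h incubation preceded RNA isolation and fluorescent RT-PCR fragment analysis.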
# [14] = ATG_RORE_CIS: Attagene CIS-FACTORIAL HepG2 Assay for human RAR-related Orphan Receptor Element (RORE) (AID 2282959); conditions: HepG2 Attagene cis-factorial RORE reporter, mRNA; actives raise or lower the signal
# Procedure, shortened: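 Fluorescence intensity of reporter-specific cDNA fragments, separated by capillary electrophoresis, gives the signal. Source: HepG2 liver cells transiently transfected with cis-element reporters and exposed 24 h; DMSO-normalized bidirectional fit.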
# [15] = ATG_Sox_CIS: Attagene CIS-FACTORIAL HepG2 Assay for human SRY-box transcription factor (SOX) (AID 2282960); conditions: HepG2 Attagene cis-factorial SOX reporter, mRNA; actives raise or lower the signal
# Procedure, shortened: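 After 24 h of chemical treatment, transfected HepG2 reporter cells are lysed for total RNA. Transcript levels come from RT-PCR with labelled primer extension and capillary electrophoresis, analysed bidirectionally versus DMSO.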
# [16] = target: Transcription factor Sp1 (Homo sapiens) (UniProt P08047); test: ATG_Sp1_CIS: Attagene CIS-FACTORIAL HepG2 Assay for human Specificity Protein 1 (Sp1) (AID 2282961); conditions: HepG2 Sp1 cis-reporter transcription, actives raise or lower the signal
# Procedure, shortened: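 Sp1-driven reporter mRNA, read as capillary electrophoresis fluorescence after RT-PCR, in transiently transfected HepG2 cells dosed for 24 h; signal change in either direction relative to DMSO.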
# [17] = ATG_SREBP_CIS: Attagene CIS-FACTORIAL HepG2 Assay for human Sterol Regulatory Element Binding (SREBP) (AID 2282962); conditions: HepG2 Attagene cis-factorial SREBP reporter, mRNA; actives raise or lower the signal
# Procedure, shortened: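 Readout: fluorescent reporter-transcript peaks resolved by capillary electrophoresis after RT-PCR. Cells were human HepG2 carrying transfected cis-promoter reporter constructs, dosed for 24 h. Gain or loss of signal was fitted against DMSO controls.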
# [18] = target: Signal transducer and activator of transcription 3 (Homo sapiens) (UniProt P40763); test: ATG_STAT3_CIS: Attagene CIS-FACTORIAL HepG2 Assay for human Signal Transducer and Activator of Transcription 3 (STAT3) (AID 2282963); conditions: HepG2, Attagene cis-factorial STAT3 reporter transcription; actives raise or lower the signal
# Procedure, shortened: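 Uses human liver HepG2 transiently carrying cis-regulated reporter transcription units. Following 24 h dosing, reporter mRNA induction was detected by RT-PCR and capillary electrophoresis, analysed bidirectionally versus DMSO.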
# [19] = ATG_TA_CIS: Attagene CIS-FACTORIAL HepG2 Assay for human TA Basal Promoter (AID 2282964); conditions: HepG2 Attagene CIS-factorial TA basal promoter reporter; actives raise or lower the signal
# Procedure, shortened: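 Fluorescence from labelled RT-PCR reporter fragments, separated by capillary electrophoresis, gives the signal. Cells: HepG2 transiently carrying multiple reporter units, 24 h chemical dosing. Gain or loss relative to DMSO.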
# [20] = ATG_TCF_b_cat_CIS: Attagene CIS-FACTORIAL HepG2 Assay for human T-Cell-Factor with beta-catenin (TCF/b-cat) (AID 2282965); conditions: HepG2 TCF/beta-catenin cis-reporter transcription, actives raise or lower the signal
# Procedure, shortened: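 Using capillary electrophoresis as the read-out, labelled reporter cDNA fragments from transiently transfected HepG2 were sized and quantified. Exposure lasted 24 hours; activity in either direction was referenced to DMSO.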
# Sequence of Signal transducer and activator of transcription 3 (Homo sapiens) (P40763 whole entry, looked up): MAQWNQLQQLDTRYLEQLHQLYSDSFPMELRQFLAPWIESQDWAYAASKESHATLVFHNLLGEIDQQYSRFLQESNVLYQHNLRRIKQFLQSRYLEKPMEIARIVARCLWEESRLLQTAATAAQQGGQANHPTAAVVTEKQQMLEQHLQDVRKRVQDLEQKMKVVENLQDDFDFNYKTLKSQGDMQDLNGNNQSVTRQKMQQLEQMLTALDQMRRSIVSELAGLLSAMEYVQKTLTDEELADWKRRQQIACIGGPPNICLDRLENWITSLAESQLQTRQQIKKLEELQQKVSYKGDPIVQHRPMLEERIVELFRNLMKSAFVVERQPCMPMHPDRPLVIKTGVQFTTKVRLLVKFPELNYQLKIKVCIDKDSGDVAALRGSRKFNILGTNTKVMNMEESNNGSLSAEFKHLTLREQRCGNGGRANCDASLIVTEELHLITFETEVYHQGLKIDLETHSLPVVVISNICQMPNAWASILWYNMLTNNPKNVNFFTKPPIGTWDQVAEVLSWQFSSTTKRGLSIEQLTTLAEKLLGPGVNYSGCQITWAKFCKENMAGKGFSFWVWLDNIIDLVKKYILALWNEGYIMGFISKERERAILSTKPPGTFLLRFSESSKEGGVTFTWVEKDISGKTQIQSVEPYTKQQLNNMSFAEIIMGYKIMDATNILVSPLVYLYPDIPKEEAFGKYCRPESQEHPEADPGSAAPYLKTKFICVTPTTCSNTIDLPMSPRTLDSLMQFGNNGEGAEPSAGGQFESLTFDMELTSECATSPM
# Sequence of Bile acid receptor (Homo sapiens) (Q96RI1 whole entry, looked up): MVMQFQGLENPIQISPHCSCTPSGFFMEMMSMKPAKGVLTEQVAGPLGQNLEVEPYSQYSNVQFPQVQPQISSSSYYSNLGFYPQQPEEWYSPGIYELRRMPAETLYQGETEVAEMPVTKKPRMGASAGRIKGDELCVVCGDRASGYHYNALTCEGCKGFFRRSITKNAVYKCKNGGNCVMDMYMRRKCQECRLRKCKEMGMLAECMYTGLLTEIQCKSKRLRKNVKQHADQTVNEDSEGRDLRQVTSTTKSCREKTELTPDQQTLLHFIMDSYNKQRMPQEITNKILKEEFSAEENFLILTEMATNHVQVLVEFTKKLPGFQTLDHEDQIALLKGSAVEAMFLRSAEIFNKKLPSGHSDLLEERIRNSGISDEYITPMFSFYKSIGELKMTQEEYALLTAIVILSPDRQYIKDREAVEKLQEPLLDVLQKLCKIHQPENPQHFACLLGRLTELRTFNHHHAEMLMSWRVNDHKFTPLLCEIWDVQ
# Sequence of Heat shock factor protein 1 (Homo sapiens) (Q00613 whole entry, looked up, the tested form may be a part): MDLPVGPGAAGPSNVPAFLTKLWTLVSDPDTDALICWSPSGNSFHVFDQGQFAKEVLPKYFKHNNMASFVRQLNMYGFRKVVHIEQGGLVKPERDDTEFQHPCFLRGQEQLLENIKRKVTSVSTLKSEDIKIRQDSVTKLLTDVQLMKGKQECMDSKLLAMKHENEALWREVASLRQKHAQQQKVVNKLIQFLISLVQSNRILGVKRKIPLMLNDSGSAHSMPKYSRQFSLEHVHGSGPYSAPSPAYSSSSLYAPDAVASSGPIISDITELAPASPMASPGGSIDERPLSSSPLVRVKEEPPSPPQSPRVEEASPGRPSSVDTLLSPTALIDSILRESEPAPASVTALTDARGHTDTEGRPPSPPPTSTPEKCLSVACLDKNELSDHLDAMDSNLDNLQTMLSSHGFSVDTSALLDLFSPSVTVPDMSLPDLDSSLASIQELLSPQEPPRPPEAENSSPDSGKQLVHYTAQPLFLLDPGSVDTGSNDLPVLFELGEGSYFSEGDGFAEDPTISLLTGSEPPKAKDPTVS
# Sequence of Paired box protein Pax-6 (Homo sapiens) (P26367 whole entry, looked up): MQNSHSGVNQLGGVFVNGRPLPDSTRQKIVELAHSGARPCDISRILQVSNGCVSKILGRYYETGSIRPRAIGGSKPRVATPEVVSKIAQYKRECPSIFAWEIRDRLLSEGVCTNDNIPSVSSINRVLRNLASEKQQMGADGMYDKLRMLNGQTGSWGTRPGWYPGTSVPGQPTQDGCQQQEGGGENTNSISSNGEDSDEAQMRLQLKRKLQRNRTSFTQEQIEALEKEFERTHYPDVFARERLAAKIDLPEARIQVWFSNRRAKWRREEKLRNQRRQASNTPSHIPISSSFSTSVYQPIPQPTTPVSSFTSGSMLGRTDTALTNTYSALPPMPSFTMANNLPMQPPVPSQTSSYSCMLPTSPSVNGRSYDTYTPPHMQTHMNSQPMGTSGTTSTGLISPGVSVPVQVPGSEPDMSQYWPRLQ
# Sequence of Hepatocyte nuclear factor 6 (Homo sapiens) (Q9UBC0 whole entry, looked up, the tested form may be a part): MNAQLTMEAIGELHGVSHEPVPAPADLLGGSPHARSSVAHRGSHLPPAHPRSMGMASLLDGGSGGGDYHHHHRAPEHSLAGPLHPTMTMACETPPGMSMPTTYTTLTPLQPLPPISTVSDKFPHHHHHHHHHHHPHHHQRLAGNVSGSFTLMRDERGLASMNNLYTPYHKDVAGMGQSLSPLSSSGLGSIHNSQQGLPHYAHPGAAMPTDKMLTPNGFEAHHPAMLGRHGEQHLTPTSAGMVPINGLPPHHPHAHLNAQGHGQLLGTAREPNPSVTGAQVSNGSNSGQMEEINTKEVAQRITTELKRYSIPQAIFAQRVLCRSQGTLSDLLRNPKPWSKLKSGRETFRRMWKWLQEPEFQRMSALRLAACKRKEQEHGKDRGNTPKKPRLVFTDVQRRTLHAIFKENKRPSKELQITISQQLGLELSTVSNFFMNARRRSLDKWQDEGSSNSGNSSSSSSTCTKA
# Sequence of Hypoxia-inducible factor 1-alpha (Homo sapiens) (Q16665 whole entry, looked up): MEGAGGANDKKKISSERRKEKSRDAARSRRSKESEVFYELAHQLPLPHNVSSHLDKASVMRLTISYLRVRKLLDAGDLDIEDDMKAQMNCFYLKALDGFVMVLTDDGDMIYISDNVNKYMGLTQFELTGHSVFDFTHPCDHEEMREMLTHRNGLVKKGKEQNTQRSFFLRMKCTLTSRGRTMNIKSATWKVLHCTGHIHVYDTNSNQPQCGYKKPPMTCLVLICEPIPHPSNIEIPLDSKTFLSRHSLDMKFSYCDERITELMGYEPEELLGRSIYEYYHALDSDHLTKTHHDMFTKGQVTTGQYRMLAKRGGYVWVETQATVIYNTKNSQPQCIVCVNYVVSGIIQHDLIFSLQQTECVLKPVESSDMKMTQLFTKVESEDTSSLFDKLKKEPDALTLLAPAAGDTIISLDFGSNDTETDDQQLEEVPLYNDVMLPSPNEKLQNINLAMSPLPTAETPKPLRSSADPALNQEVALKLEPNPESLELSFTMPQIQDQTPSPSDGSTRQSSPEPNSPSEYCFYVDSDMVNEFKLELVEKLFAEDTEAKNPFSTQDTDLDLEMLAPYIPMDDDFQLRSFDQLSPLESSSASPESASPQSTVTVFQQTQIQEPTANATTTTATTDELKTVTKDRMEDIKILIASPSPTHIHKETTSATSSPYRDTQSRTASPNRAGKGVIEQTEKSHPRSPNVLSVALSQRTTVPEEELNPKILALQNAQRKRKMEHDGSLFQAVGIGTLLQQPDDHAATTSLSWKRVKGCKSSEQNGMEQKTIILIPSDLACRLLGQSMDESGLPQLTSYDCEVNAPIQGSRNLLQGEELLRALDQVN
# Sequence of Transcription factor Sp1 (Homo sapiens) (P08047 whole entry, looked up): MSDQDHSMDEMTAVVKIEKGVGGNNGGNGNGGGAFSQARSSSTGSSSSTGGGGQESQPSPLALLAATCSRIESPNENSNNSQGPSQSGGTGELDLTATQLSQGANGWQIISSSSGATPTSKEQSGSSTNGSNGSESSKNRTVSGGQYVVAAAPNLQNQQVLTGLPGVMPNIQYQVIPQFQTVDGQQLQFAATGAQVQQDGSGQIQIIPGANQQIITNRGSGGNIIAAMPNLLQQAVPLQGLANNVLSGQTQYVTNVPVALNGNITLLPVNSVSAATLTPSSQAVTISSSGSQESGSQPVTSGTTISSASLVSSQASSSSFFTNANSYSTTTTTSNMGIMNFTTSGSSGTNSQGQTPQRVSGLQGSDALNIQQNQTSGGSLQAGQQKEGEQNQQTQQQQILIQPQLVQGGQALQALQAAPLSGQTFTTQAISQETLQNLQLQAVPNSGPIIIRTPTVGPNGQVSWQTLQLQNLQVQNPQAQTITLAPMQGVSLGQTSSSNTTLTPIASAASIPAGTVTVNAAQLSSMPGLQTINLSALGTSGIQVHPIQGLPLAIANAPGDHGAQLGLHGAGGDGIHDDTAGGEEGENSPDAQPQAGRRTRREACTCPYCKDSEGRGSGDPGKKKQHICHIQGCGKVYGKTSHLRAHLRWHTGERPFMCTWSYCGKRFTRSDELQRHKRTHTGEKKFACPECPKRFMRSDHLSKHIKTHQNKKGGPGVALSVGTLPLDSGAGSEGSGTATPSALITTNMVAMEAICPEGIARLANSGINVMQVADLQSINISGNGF
structure (smiles),measurement,setting,value
CCN(CC)C(=O)c1cc(S(=O)(=O)Cc2ccccc2)c(N2CCC(c3ccccc3)CC2)cc1N(CC)CCN(C)C,outcome,[1],inactive
same,outcome,[2],inactive
same,outcome,[3],inactive
same,outcome,[4],inactive
same,outcome,[5],inactive
same,AC50,[6],3.7 µM (active)
same,outcome,[7],inactive
same,outcome,[8],inactive
same,AC50,[9],3.7 µM (active)
same,outcome,[10],inactive
same,outcome,[11],inactive
same,AC50,[12],0.126 µM (active)
same,outcome,[13],inactive
same,outcome,[14],inactive
same,outcome,[15],inactive
same,outcome,[16],inactive
same,AC50,[17],926 nM (active)
same,outcome,[18],inactive
same,outcome,[19],inactive
same,outcome,[20],inactive
Cc1ccc(C(C)C)cc1,outcome,[1],inactive
same,outcome,[2],inactive
same,outcome,[3],inactive
same,outcome,[4],inactive
same,outcome,[5],inactive
same,outcome,[6],inactive
same,outcome,[7],inactive
same,outcome,[8],inactive
same,outcome,[9],inactive
same,outcome,[10],inactive
same,outcome,[11],inactive
same,outcome,[12],inactive
same,outcome,[13],inactive
same,outcome,[14],inactive
same,outcome,[15],inactive
same,outcome,[17],inactive
same,outcome,[18],inactive
same,outcome,[19],inactive
same,outcome,[20],inactive
O=C1CCC(C2CCCCC2)CC1,AC50,[1],151 µM (active) and 159 µM (active)
same,outcome,[1],inactive
same,outcome,[2],inactive
same,AC50,[3],134 µM (active)
same,outcome,[3],inactive
same,outcome,[4],inactive
same,outcome,[5],inactive
same,AC50,[6],0.821 µM (active)
same,outcome,[6],inactive
same,outcome,[7],inactive
same,AC50,[8],150 µM (active)
same,outcome,[8],inactive
same,AC50,[9],100 µM (active) and 154 µM (active) and 114 µM (active)
same,outcome,[9],inactive
same,outcome,[10],inactive
same,AC50,[11],156 µM (active)
same,outcome,[11],inactive
same,AC50,[12],10.4 µM (active) [middle of 4 runs]
same,outcome,[13],inactive
same,outcome,[14],inactive
same,outcome,[15],inactive
same,outcome,[17],inactive
same,outcome,[18],inactive
same,outcome,[19],inactive
same,outcome,[20],inactive
CN(C)c1ccc(C(=C2C=CC(=[N+](C)C)C=C2)c2ccc(N(C)C)cc2)cc1,AC50,[1],2.87 µM (active)
same,outcome,[2],inactive
same,AC50,[3],2.28 µM (active)
same,AC50,[4],2.03 µM (active)
same,outcome,[5],inactive
same,outcome,[6],inactive
same,outcome,[7],inactive
same,AC50,[8],6.63 µM (active)
same,AC50,[9],4.28 µM (active)
same,AC50,[10],5.8 µM (active)
same,outcome,[11],inactive
same,AC50,[12],2.19 µM (active)
same,outcome,[13],inactive
same,outcome,[14],inactive
same,outcome,[15],inactive
same,AC50,[16],1.69 µM (active)
same,outcome,[17],inactive
same,outcome,[18],inactive
same,AC50,[19],990 nM (active)
same,AC50,[20],2.96 µM (active)
O=c1c(-c2ccc(O)cc2)coc2cc(O)cc(O)c12,AC50,[1],10.4 µM (active) and 10.6 µM (active)
same,outcome,[1],inactive
same,outcome,[2],inactive
same,outcome,[3],inactive
same,outcome,[4],inactive
same,outcome,[5],inactive
same,outcome,[6],inactive
same,outcome,[7],inactive
same,outcome,[8],inactive
same,AC50,[9],81.4 µM (active) and 137 µM (active)
same,outcome,[9],inactive
same,AC50,[10],43.7 µM (active)
same,outcome,[10],inactive
same,outcome,[11],inactive
same,AC50,[12],27.9 µM (active)
same,outcome,[12],inactive
same,AC50,[13],14.7 µM (active) and 66.3 µM (active) and 50 µM (active)
same,outcome,[13],inactive
same,outcome,[14],inactive
same,outcome,[15],inactive
same,AC50,[17],28.2 µM (active) [middle of 4 runs]
same,outcome,[18],inactive
same,outcome,[19],inactive
same,outcome,[20],inactive
